Sampled rows, rich in hits. Any-hit rate of the full collection: about 4%.
Mtb FBA inh: Mtb fructose-bisphosphate aldolase inhibition. P9WQA3. purified M. tuberculosis FBA, fluorescence read-out. inhibition, % at 1 µM. actives 2.3% (n = 360,000). AID 588726
Mtb betalactam: beta-lactam sensitization of Mtb H37Rv. M. tuberculosis H37Rv growth with meropenem, percent inhibition. inhibition, % at 25 µM. actives 0.27% (n = 330,000); call rule not given here;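 note: growth measured after seven days incubation then overnight dye step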
RecA intein inh: inhibitors of M. tuberculosis RecA intein splicing; P9WHJ3; cell-free RecA intein splicing, fluorescence; inhibition, % (no concentration beside the values); actives 0.75% (n = 290,000); in the data active = inhibition above about 30%
UGM FP inh: Mtb UDP-galactopyranose mutase inhibition. actives 0.06% (n = 320,000). AID 504406. P9WIQ1. inhibition, % at 10 µM. purified UGM, fluorescence polarization probe displacement; in the data active = inhibition above about 10%, passing the limit was not always enough
Rv3671c inh: inhibits the M. tuberculosis serine protease Rv3671c | inhibition, % at 5.96 µM | actives 0.048% (n = 320,000) | AID 2606; in the data active = inhibition above about 38%;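 note: extracellular domain of Rv3671c used as enzyme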
Target sequence (P9WHR9 whole entry, looked up, the tested form may be a part): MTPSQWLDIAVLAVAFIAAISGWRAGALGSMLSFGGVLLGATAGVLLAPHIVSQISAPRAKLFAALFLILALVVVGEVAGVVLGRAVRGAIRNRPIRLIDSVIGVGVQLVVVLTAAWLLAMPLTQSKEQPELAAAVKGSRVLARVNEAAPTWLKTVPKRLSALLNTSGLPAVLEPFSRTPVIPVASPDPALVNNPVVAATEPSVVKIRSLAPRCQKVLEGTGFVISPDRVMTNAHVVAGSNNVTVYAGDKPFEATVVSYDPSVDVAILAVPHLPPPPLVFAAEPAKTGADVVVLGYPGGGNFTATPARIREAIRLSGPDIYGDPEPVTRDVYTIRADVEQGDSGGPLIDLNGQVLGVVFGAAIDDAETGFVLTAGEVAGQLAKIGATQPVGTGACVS
GDH-TPI counter-1: GDH-TPI coupled enzyme inhibition counter-screen. GDH-TPI coupled enzyme counterscreen, NADH absorbance. actives 1.2% (n = 360,000). inhibition, % at 4.8 µM. AID 588335; in the data active = inhibition above about 30%
Mtb FBA confirm: confirmation of M. tuberculosis fructose-bisphosphate aldolase inhibitors; shares compounds with Mtb FBA inh; purified M. tuberculosis FBA, fluorescence read-out; inhibition, % at 1 µM; actives 78% (n = 5,600); AID 651616
GDH-TPI counter-2: counter-screen for M. tuberculosis FBA inhibitors: GDH-TPI coupled enzyme inhibition; shares compounds with Mtb FBA inh; GDH-TPI coupled enzyme counterscreen, fluorescence; inhibition, % at 1 µM; actives 81% (n = 5,600); AID 652141; in the data active = inhibition above about 10%
Hits are given with their value. Cut-off read from the data, not from the text of the source, unless noted: active = inhibition above about 27%; inactive = the rest.

For CC(=O)N1CCC2(CC1)CC(=O)c1cc(OCC(=O)N3CCOCC3)ccc1O2 the results were Mtb FBA inh 70, Mtb betalactam inactive, RecA intein inh inactive, UGM FP inh inactive, Rv3671c inh inactive, GDH-TPI counter-1 inactive, Mtb FBA confirm 67 and GDH-TPI counter-2 67.
O=C(CCc1nc2ccccc2c(=O)[nH]1)Nc1cc(Cl)ccc1N1CCCC1 was read as Mtb FBA inh inactive, Mtb betalactam inactive, Rv3671c inh inactive and GDH-TPI counter-1 inactive.
COc1ccc(C)cc1NC(=O)C(=O)N/N=C(\C)CC(=O)Nc1cccnc1 was read as Mtb FBA inh inactive, Mtb betalactam inactive, RecA intein inh inactive, UGM FP inh inactive, Rv3671c inh inactive and GDH-TPI counter-1 inactive.
CCNc1nc(Oc2ccc(F)cc2)cc(C(F)(F)F)n1 was read as Mtb FBA inh inactive, Mtb betalactam inactive, RecA intein inh inactive, UGM FP inh inactive, Rv3671c inh inactive and GDH-TPI counter-1 inactive.
COc1ccc(S(=O)(=O)NC2CCSc3ccccc32)cc1OC (configuration not stated) was read as Mtb FBA inh inactive, Mtb betalactam inactive, RecA intein inh inactive, UGM FP inh inactive, Rv3671c inh inactive and GDH-TPI counter-1 inactive.
`Cc1ccc(C2(SCC(N)C(=O)O)c3ccccc3-c3ccccc32)cc1` (configuration not stated) gave Mtb FBA inh inactive and GDH-TPI counter-1 inactive.
`Clc1ccc(SCc2nc3ccccc3[nH]2)cc1` gave Mtb FBA inh inactive, Mtb betalactam inactive, RecA intein inh inactive, UGM FP inh inactive, Rv3671c inh inactive and GDH-TPI counter-1 inactive.
Screening CSc1nc2ncc3c(n2n1)CC1c2ccccc2CCN1C3=O (configuration not stated) returned Mtb FBA inh 53, Mtb betalactam inactive, RecA intein inh inactive, UGM FP inh inactive, Rv3671c inh inactive, GDH-TPI counter-1 inactive, Mtb FBA confirm 76 and GDH-TPI counter-2 58.
For CC(OC(=O)c1ccccc1NCCO)C(=O)NC1CCCCC1C (configuration not stated) the results were Mtb FBA inh 96, Mtb betalactam inactive, RecA intein inh inactive, UGM FP inh inactive, Rv3671c inh inactive, GDH-TPI counter-1 inactive, Mtb FBA confirm inactive and GDH-TPI counter-2 inactive.
`COc1cc(C2Nc3ccccc3C(=O)N2NS(C)(=O)=O)ccc1O` (configuration not stated) gave Mtb FBA inh inactive, Mtb betalactam inactive, RecA intein inh inactive, UGM FP inh inactive, Rv3671c inh inactive and GDH-TPI counter-1 inactive.
Cc1cccc(NC(=S)N/N=C/c2cccc(O)c2)c1C was read as Mtb FBA inh inactive, Mtb betalactam inactive, RecA intein inh inactive, UGM FP inh inactive, Rv3671c inh inactive and GDH-TPI counter-1 inactive.
For COc1cccc(-c2cc3nc(-c4ccccc4)cc(N4CCN(C(=O)c5ccoc5)CC4)n3n2)c1 the results were Mtb FBA inh 62, GDH-TPI counter-1 inactive, Mtb FBA confirm 151 and GDH-TPI counter-2 102.
Screening CC1(C)CC(=O)c2cc(OCC(=O)O)ccc2O1 returned Mtb FBA inh 64.5, Mtb betalactam inactive, RecA intein inh inactive, UGM FP inh inactive, Rv3671c inh inactive, GDH-TPI counter-1 inactive, Mtb FBA confirm 101.4 and GDH-TPI counter-2 75.0.
`CCOC(=O)N1CCN(C(=O)COc2ccc3c(c2)C(=O)CC2(CCN(C(C)=O)CC2)O3)CC1` gave Mtb FBA inh 63, Mtb betalactam inactive, RecA intein inh inactive, UGM FP inh inactive, Rv3671c inh inactive, GDH-TPI counter-1 inactive, Mtb FBA confirm 139 and GDH-TPI counter-2 120.
For Cc1ccc(-c2nc3c(=O)n(C)c4ccccc4c3o2)cc1 the results were Mtb FBA inh 35, Mtb betalactam inactive, RecA intein inh inactive, UGM FP inh inactive, Rv3671c inh inactive, GDH-TPI counter-1 inactive, Mtb FBA confirm inactive and GDH-TPI counter-2 inactive.

Source: PubChem
